Measured values published in PubChem BioAssay (Tox21).
Records with an inconclusive call do not appear. Active and inactive are the calls of the source. The call rests on the fitted dose curve; in most records, active means well fitted activation curve with a large enough effect in the repeat runs; inconclusive means weak or mixed curves; inactive means flat fitted curve, though single readings scatter.

Experiment: A CellTox Green Cytotoxicity Assay to monitor cytotoxicity in HepG2 cells - 8 hour (AID 1224890); further: nearly all actives have a fitted effect of over 45% in size
Details: CellTox Green fluorescence; series mostly up to 76.8 µM; cytotoxicity increase: at the top concentration
Text: National Center for Advancing Translational Sciences [NCATS]
NIH Chemical Genomics Center [NCGC]
U.S. Environmental Protection Agency [EPA]
National Institutes of Environmental Health Sciences [NIEHS]
National Toxicology Program [NTP]
Cell-based models are critical for drug discovery. Determining the natural cytotoxic effects resulting from test compounds is an essential research activity. A CellTox Green Cytotoxicity Assay to monitor cytotoxicity in real time of continues cell culture during 40 hours of the compound treatment was used to screen Tox21 10K library compounds in HepG2 cells. CellTox Green Cytotoxicity Assay is a nonlytic, homogeneous, biofluorescent method to measure cytotoxicity in cell culture after experimental manipulation. The assay system uses a proprietary asymmetric cyanine dye that is excluded from viable cells but preferentially stains the dead cell's DNA. […] Viable cells produce no appreciable increases in fluorescence. Therefore, the fluorescence signal produced by the binding interaction with dead cell DNA is proportional to cytotoxicity.
The mixture of HepG2 cell suspension and reagents were dispensed at 600cells/6 ul/well in 1536-well tissue culture treated black solid bottom plates using a Multidrop dispenser. After the assay plates were incubated at a 37 C/5% CO2 incubator for 5 hours, 23 nL of compounds dissolved in DMSO, positive and negative controls was transferred to the assay plate by a pintool work station. The plates were incubated at 37 C for 40 hours. The fluorescence intensity were measured at 0h, 8h, 16h, 24h, 32h and 40h time points using ViewLux plate reader during compound treatment.
On the % scale 0 is the no-effect control and ±100 the full control effect; potency means the concentration at half of the fitted maximal effect.

Question: With `c1ccc(N=NNc2ccccc2)cc1` as the molecule, how does the “cytotoxicity increase” value read?
Answer: 1.27% (inactive)

Question: With `CC(=O)C(Cl)C(=O)N(C)C` (stereo not given) as the molecule, how does the “cytotoxicity increase” value read?
Answer: 2.03% (inactive)

Question: For `S=C=NCCc1ccccc1`, which “cytotoxicity increase” value is on record?
Answer: 1.7% (inactive)

Question: For `CC(Cc1ccc2c(c1)OCO2)NO` (stereo not given), which “cytotoxicity increase” value is on record?
Answer: -10.3% (inactive)

Question: Which “cytotoxicity increase” value does the source give for `O=c1[nH]c2cc(Cl)ccc2n1C1CCNCC1` here?
Answer: -6.01% [at 35.3 µM] (inactive)

Question: For `c1cc[n+]2c(c1)-c1cccc[n+]1CC2`, which “cytotoxicity increase” value is on record?
Answer: -3.81% [at 35.3 µM] (inactive)

Question: With `CC[C@]1(O)CC[C@H]2[C@@H]3CCC4=CCCC[C@@H]4[C@H]3CC[C@@]21C` as the molecule, how does the “cytotoxicity increase” value read?
Answer: 7.5% [at 35.3 µM] (inactive)

Question: With `O=S(=O)(O)F` as the molecule, how does the “cytotoxicity increase” value read?
Answer: -2.57% (inactive)

Question: Which Potency does the source give for `[Cl][Hg][c]1ccccc1` here?
Answer: 3.09 µM (active)

Question: Which “cytotoxicity increase” value does the source give for `CNC(=O)/C=C(\C)OP(=O)(OC)OC` here?
Answer: 1.51% (inactive)

Question: For `CNC(C)(C)Cc1ccccc1`, which “cytotoxicity increase” value is on record?
Answer: -0.266% [at 35.3 µM] (inactive)

Question: For `COP(=O)(OC)O/C(=C\Cl)c1cc(Cl)c(Cl)cc1Cl`, which “cytotoxicity increase” value is on record?
Answer: 0.995% (inactive)

Question: For `O.O.O.O.O.O.O.O=S(=O)([O-])[O-].[Co+2]`, which “cytotoxicity increase” value is on record?
Answer: -9.51% (inactive)

Question: For `Oc1cccc(Cl)c1Cl`, which “cytotoxicity increase” value is on record?
Answer: -6.83% (inactive)

Question: For `CC1(C)C(C=C(Cl)Cl)C1C(=O)OC(C#N)c1ccc(F)c(Oc2ccccc2)c1` (stereo not given), which “cytotoxicity increase” value is on record?
Answer: -14.2% (inactive)

Question: Which “cytotoxicity increase” value does the source give for `Cc1c([N+](=O)[O-])c(C)c([N+](=O)[O-])c(C(C)(C)C)c1[N+](=O)[O-]` here?
Answer: -10.2% (inactive)

Question: With `O=C(O)CCCCCCNC1c2ccccc2CCc2ccccc21` as the molecule, how does the “cytotoxicity increase” value read?
Answer: 2.13% [at 35.3 µM] (inactive)

Question: For `O=[N+]([O-])c1ccc(CCl)cc1`, which “cytotoxicity increase” value is on record?
Answer: 10.1% (inactive)

Question: With `CCCC[N+]1(C)CCCC1` (tested in a mixture with another compound) as the molecule, how does the “cytotoxicity increase” value read?
Answer: -1.7% (inactive)

Question: With `CCCN` as the molecule, how does the “cytotoxicity increase” value read?
Answer: 6.14% (inactive)

Question: For `O=P(Cl)(Cl)Cl`, which “cytotoxicity increase” value is on record?
Answer: -2.47% (inactive)

Question: With `Clc1ccc(C(c2ccc(Cl)cc2)C(Cl)Cl)cc1` as the molecule, how does the “cytotoxicity increase” value read?
Answer: -4.65% (inactive)

Question: Which “cytotoxicity increase” value does the source give for `CC(=O)[O-].CC(=O)[O-].[Co+2]` here?
Answer: 0.0487% (inactive)

Question: For `C#CC1(O)CCCCC1`, which “cytotoxicity increase” value is on record?
Answer: 14.7% (inactive)

Question: With `Oc1ccc2[nH]cc(CCCCN3CC=C(c4ccccc4)CC3)c2c1` as the molecule, how does the “cytotoxicity increase” value read?
Answer: 0.581% [at 35.3 µM] (inactive)

Question: For `Oc1ccc([C@H]2CNCc3c2ccc(O)c3O)cc1O`, which Potency is on record?
Answer: 26.8 µM (active)

Question: Which “cytotoxicity increase” value does the source give for `CC(C)=CCN1CC[C@@]2(C)c3cc(O)ccc3C[C@@H]1[C@@H]2C` here?
Answer: -12.3% (inactive)

Question: With `N#CCCl` as the molecule, how does the “cytotoxicity increase” value read?
Answer: -0.0494% (inactive)

Question: For `CCC1(CC)C(=O)N=C(O)NC1=O`, which “cytotoxicity increase” value is on record?
Answer: -4.42% (inactive)

Question: Which “cytotoxicity increase” value does the source give for `CCC(C)Nc1c([N+](=O)[O-])cc(C(C)(C)C)cc1[N+](=O)[O-]` (stereo not given) here?
Answer: 8.62% (inactive)

Question: With `O=[N+]([O-])c1ccccc1-c1ccccc1` as the molecule, how does the “cytotoxicity increase” value read?
Answer: 2.68% (inactive)

Question: With `O=c1c2ccccc2c(=O)c2c1cc(Cl)c1[nH]c3c([nH]c12)c(Cl)cc1c(=O)c2ccccc2c(=O)c13` as the molecule, how does the “cytotoxicity increase” value read?
Answer: 3.5% (inactive)

Question: Which Potency does the source give for `Fc1ccc(C(OCCN2CCN(CCCc3ccccc3)CC2)c2ccc(F)cc2)cc1` here?
Answer: 23.9 µM (active)

Question: Which “cytotoxicity increase” value does the source give for `O=[N+]([O-])C(Br)Br` here?
Answer: -0.23% (inactive)

Question: Which “cytotoxicity increase” value does the source give for `CNC(=O)O/N=C(\C)C(C)S(C)(=O)=O` (stereo not given) here?
Answer: 11.6% [at 725 µM] (inactive)

Question: For `CCNc1nc(NC(C)C(C)C)nc(SC)n1` (stereo not given), which “cytotoxicity increase” value is on record?
Answer: 2.73% (inactive)

Question: With `COP(=S)(NC(C)C)Oc1ccc(C)cc1[N+](=O)[O-]` (stereo not given) as the molecule, how does the “cytotoxicity increase” value read?
Answer: -8.75% (inactive)

Question: For `CC[C@H](C)[C@H]1O[C@]2(C=C[C@@H]1C)C[C@@H]1C[C@@H](C/C=C(\C)[C@@H](O[C@H]3C[C@H](OC)[C@@H](O[C@H]4C[C@H](OC)[C@@H](NC)[C@H](C)O4)[C@H](C)O3)[C@@H](C)/C=C/C=C3\CO[C@@H]4[C@H](O)C(C)=C[C@@H](C(=O)O1)[C@]34O)O2`, which Potency is on record?
Answer: 17.4 µM (active)

Question: With `CN(C)c1ccc(N)cc1` as the molecule, how does the “cytotoxicity increase” value read?
Answer: -4.99% (inactive)

Question: Which “cytotoxicity increase” value does the source give for `CN/C(=N\[N+](=O)[O-])NCc1cnc(Cl)s1` here?
Answer: -13.9% (inactive)
